# Records with an inconclusive call do not appear. Active and inactive are the calls of the source. Calls follow the shape of the dose curve; as a rule, active = well fitted inhibition curve with a large enough effect; inconclusive = small, poorly fitted or top-dose-only effect; inactive = flat fitted curve, though single readings scatter.
# Assay: Secondary Assay for lipid storage modulators: Cytotoxcity for probe SAR
# Conditions: Drosophila S3 cells viability, CellTiter-Glo luminescence, 24 h; series mostly up to 46.1 µM; activity change, negative = cytotoxicity: at the top concentration
# Excerpt: NIH Molecular Libraries Probe Production Centers Network [MLPCN] NIH Chemical Genomics Center [NCGC] MLPCN Grant: 1 R03 MH085686-01 Assay Submitter (PI): Beller, Mathias; Max-Planck-Institut fur Biophysikalische Chemie, Germany. NCGC Assay Overview: Storing lipids as a reservoir for energy or the anabolism of elementary metabolites is a common feature of probably all cells and is conserved from bacteria to humans. The universal cellular lipid storage organelle is the so-called lipid storage droplet (LD). Although ubiquitous, LDs share a simple structure composed of a hydrophobic core that harbors the storage lipids, which is shielded by a droplet-specific phospholipid monolayer to which proteins are attached. The current model of LD biogenesis involves an incorporation of the lipid core into the membrane leaflets of the endoplasmic reticulum (ER) followed by a subsequent budding-like maturation of a LD, which ultimately pinches off. Once released, LD volume can increase by localized lipogenesis or fusion of existing droplet. Storage lipids are re-mobilized enzymatically by lipase activity. Lipase regulation in the adipocyte is heavily studied and involves multiple components including catecholamine signaling, the LD-associated proteins Perilipin and comparative gene identification (CGI-58) and at least two lipases named hormone sensitive lipase (HSL) and adipocyte triglyceride lipase (ATGL). LD regulation outside of the adipocyte is poorly understood and only few components are known. However, there is an urgent need to learn more about ectopic fat depots as mislocalized storage of lipids, for example in the liver or muscle, is an eminent health problem associated with insulin resistance or the metabolic syndrome. We developed a laser-scanning cytometer assay to enable 1,536-well screening and combined the results of the small molecules screen with an RNAi database based on lipid storage. The compound was tested here for cytotoxcity using CellTiter-Glo.
# Assay Protocol Summary: Cytotoxcity assay was performed with embryonic Drosophila S3 cells (Bloomington Drosophila Genomics Resource Center [DGRC]). We dispensed 4 uL of cells at 1.25 x 10^6 cells/mL into Greiner solid white 1,536-well plates with a bottle-valve solenoid-based dispenser (Aurora) to obtain 5,000 cells/well. A total of 23 nL of compound solution of different concentrations were transferred to the assay plates using a Kalypsys pin tool equipped with a 1,536-pin array containing 10-nL slotted pins (FP1S10, 0.457-mm diameter, 50.8 mm long; V&P Scientific). One microliter of oleic acid (400 uM) was added, and the plate was lidded with stainless steel rubber gasket lined lids containing pinholes. After 24 hrs of incubation at 24 degrees Celsius and 95% humidity, 4 uL of CellTiter-Glo (Promega) was added to the wells. Luminescence was detected on the Perkin Elmer ViewLux.
row,SMILES,"activity change, negative = cytotoxicity"
1,CCOc1ccc(CCNC(=O)c2ccccc2)cc1OCC,-13.3% (inactive)
2,CCOc1ccc(CCNC(=O)c2ccc(Oc3ccccc3)cc2)cc1OCC,-11.1% (inactive)
3,CCOC(=O)C1CCN(C(=O)C2(NC(=O)Nc3ccccc3Cl)CCCC2)CC1,-6.46% (inactive)
4,CCC/C=C/C/C=C/C=C/C=N/NN=O,-22.4% (inactive)
5,CCOc1ccc(CCNC(=O)c2ccc(C(=O)c3ccccc3)cc2)cc1OCC,-22.2% (inactive)
